Compound activity: PubChem BioAssay, National Center for Advancing Translational Sciences (NCATS)
An excerpt weighted towards active compounds, which were near 5.3% of everything screened.
IMPase Li inh = cell-permeable IMPase inhibitors with lithium potentiation. CHO-M1 cells, IP1 TR-FRET (IP-One), carbachol + lithium. Potency, µM (series often up to 59.4 µM), without a hit: at the highest dose activity, negative = IMPase inhibition, actives largely listed as inhibitors. hit rate 0.35% among 210,000;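 note: IP1 builds up when IMPase is blocked and the TR-FRET signal falls; potency is the fitted concentration of half-maximal effect; plate controls were basal vehicle for no effect and high inhibitor control for full effect; nearly all actives have a fitted effect of over 50% in size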
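Steps: plate 2000 CHO-M1 cells per well and culture 16–30 h; add compound and lithium; incubate 30 min, 37C; add d2-IP1 tracer and Eu cryptate anti-IP1 antibody in lysis buffer; read after 10 min at room temperature.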
PNC assembly inh = blocks assembly of the perinucleolar compartment; activity change (PNC), negative = inhibition, % at 10 µM; PC3M PTB-GFP, PNC prevalence imaging, 16 h; stronger effect = lower value; hit rate 3.1% among 140,000;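 active = readout at or below -70, meaning at least 70% loss of cells showing the perinucleolar compartment, a nuclear body marking cancer cells; inconclusive = readout between -30 and a set limit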;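 note: plate controls were DMSO wells for no effect and camptothecin positive control wells for full effect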
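PC3M cells stably expressing PTB-GFP, 750–1000 cells/well, treated 16 h at 37 °C with compound (23 nl of library stock), in duplicate. After paraformaldehyde fixation and Hoechst stain, imaged at 20x; PNC prevalence scored by image analysis.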
15-hLO-2 inh = inhibitors of human 15-lipoxygenase 2 (ALOX15B). O15296. purified 15hLO-2, xylenol orange hydroperoxide absorbance. Potency, µM (titrated, usually from 57.1 µM), for the others: at the highest dose activity change, negative = inhibition, hits mostly inhibitors. hit rate 0.56% among 110,000; note: potency is the fitted concentration of half-maximal effect; nearly all actives have a fitted effect of over 60% in size
Target sequence (O15296 whole entry, looked up): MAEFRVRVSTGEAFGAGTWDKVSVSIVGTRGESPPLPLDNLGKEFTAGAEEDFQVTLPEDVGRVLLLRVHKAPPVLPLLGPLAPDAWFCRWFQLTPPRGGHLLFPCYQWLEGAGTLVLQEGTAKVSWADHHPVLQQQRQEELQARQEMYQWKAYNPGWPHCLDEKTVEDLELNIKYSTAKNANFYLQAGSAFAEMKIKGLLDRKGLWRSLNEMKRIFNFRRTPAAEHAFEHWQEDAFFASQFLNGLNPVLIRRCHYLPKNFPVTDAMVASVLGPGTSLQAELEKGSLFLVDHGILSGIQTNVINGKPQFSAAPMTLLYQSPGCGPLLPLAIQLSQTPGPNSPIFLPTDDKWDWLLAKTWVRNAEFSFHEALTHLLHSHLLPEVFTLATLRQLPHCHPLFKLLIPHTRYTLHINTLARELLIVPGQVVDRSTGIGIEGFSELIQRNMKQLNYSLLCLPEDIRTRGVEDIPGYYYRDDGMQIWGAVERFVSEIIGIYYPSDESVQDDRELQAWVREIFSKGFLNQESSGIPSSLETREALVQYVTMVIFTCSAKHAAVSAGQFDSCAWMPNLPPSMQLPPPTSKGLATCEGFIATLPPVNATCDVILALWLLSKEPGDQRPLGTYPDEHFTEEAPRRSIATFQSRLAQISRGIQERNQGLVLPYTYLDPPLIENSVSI
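Purified human 15hLO-2 (50 nM) preincubated 15 min with compound, then 45 uM arachidonic acid for 90 min at RT in 25 mM Hepes pH 7.5, 0.01% Triton X-100. Hydroperoxide detected by Fe-xylenol orange; 573/405 nm absorbance ratio.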
HPGD inh = HPGD (human) dehydrogenase inhibition | P15428 | purified HPGD, NADH fluorescence kinetic, PGE2 substrate | Potency, µM, for the others: at the highest dose activity change, negative = inhibition, hits mostly inhibitors | hit rate 4.3% among 150,000 | AID 894; active = well fitted inhibition curve with a large enough effect, not every such curve was filed as active; inconclusive = small, poorly fitted or top-dose-only effect, or another doubt; inactive = no such curve, though single readings can be large or run the other way; note: potency is the fitted concentration of half-maximal effect
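20 nM HPGD preincubated 15 min at room temperature with compound in 50 mM Tris-HCl pH 8, 0.01% Tween 20. Started with 1 mM NAD+ and 30 uM prostaglandin E2; NADH fluorescence (360/450 nm) read 5 times over 30-s intervals, last minus first.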
IMPase inh = cell-permeable inhibitors of inositol monophosphatase (IMPase). P97697. CHO-M1 cells, IP1 accumulation, HTRF TR-FRET ratio. inhibition (IP1 accumulation), % at 46.1 µM. 120,000 tested, under 10 active. AID 901; active = well fitted curve in the direction sought with a large enough effect in the signal ratio, not every such curve was filed as active; inconclusive = small, poorly fitted or top-dose-only effect, or a change in a side signal; inactive = no such curve, though single readings can be large or run the other way; the % refers to the signal ratio;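 note: cells stimulated with carbachol in lithium chloride buffer; plate controls were DMSO basal wells for no effect and reference inhibitor wells for full effect; higher means more IMPase inhibition seen as more IP1 and lower FRET ratio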
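The IP-One HTRF competitive assay in carbachol-stimulated CHO-M1 cells quantifies cellular IP1. Compounds spanned up to 46 uM final, and activity is expressed as AC50 from concentration-response fits of the ratio and donor data.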
12-hLO inh = inhibitors of human 12-lipoxygenase (ALOX12). hit rate 0.12% among 150,000. Potency, µM (series often up to 57.1 µM), inactives show top-dose activity change, negative = inhibition, most hits filed as inhibitors. purified 12-hLO, xylenol orange hydroperoxide absorbance. P18054. AID 1452; note: potency is the fitted concentration of half-maximal effect; nearly all actives have a fitted effect of over 55% in size
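Xylenol orange chromogenic assay: hydroperoxide from 12hLO oxidises Fe(II), giving red-shifted Fe(III)-XO absorbance. Conditions: 150 nM enzyme, 40 uM arachidonic acid, 25 mM Hepes pH 7.0, 0.01% Triton X-100, 30 min, room temperature.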
Active calls of the source: *; ? = inconclusive; / = no result shown; [ ] = remark or other dose. Unless noted, calls come from the whole dose curve; as a rule, active = well fitted curve in the direction sought with a large enough effect; inconclusive = small, poorly fitted or top-dose-only effect, or another doubt; inactive = no such curve, though single readings can be large; an effect the other way counts as inactive or inconclusive. Unless noted, % is set by controls: 0 for no effect and ±100 for the full control effect.

SMILES	IMPase Li inh	PNC assembly inh	15-hLO-2 inh	HPGD inh	IMPase inh	12-hLO inh
COc1cc2[nH]c(=O)c(C(=O)NCCCN3CCOCC3)c(O)c2cc1OC	5%	/	/	/	/	/
Cn1c(=O)c(-c2cc(F)cc(F)c2)nc2cnc(N3CCNCC3)nc21	6%	/	18%	/	/	/
O=C(CSc1ncnc2c1oc1ccccc12)NCc1ccc(F)cc1	25µM*	-13	-3%	-21%	-23	2%
CCSc1ccccc1C(=O)N1CCN(Cc2ccc3c(c2)OCO3)CC1	18%[38.3 µM]	43	2%	-13%	2	-10%
COc1ccccc1N1CCN(C(=O)c2oc3ccc(Br)cc3c2C)CC1	19%	-95*	/	-21%	/	0%
COc1ccccc1NC1=C(Cl)C(=O)N(c2ccccc2)C1=O	-1%	-114*	/	20µM*	/	-10%
O=C(Nc1ccc2c(c1)OCO2)Nc1ccc2c(c1)OCO2	1%	/	/	/	/	/
CN(C)C(=O)c1ccc(-c2cncnc2NCc2cccnc2)cc1	1%	/	5%	/	/	/
CCNc1ccc(P(=O)(c2ccccc2)c2ccccc2)cc1	2%	/	/	/	/	/
CCCc1cc(=O)[nH]c(SCCCCN2C(=O)c3ccccc3C2=O)n1	14%	/	/	/	/	/
CCCCc1noc2c1/C(=N\O)CC(c1ccccc1)C2 (configuration not stated)	5%	-3	0%	-21%	7	0%
O=C(Nc1ccccc1Cl)c1ccc(Cl)cc1Cl	9%	/	/	/	/	/
Cc1cc(C(=O)Cn2nnc3ccccc3c2=O)c(C)n1-c1ccccc1F	21%[38.3 µM]	-87*	2%	?	-2	-1%
C=CCC1(C#N)C(SC)=NC2=C(C(=O)CC(C)(C)C2)C1c1ccc(Br)cc1 (configuration not stated)	7%	-7	/	-5%	15	-2%
CCCCCCOc1ccc(/C=C/C(=O)Nc2sc3c(c2C(=O)OC)CCC3)cc1OC	/	/	/	/	-3	/
CCOC(=O)Cc1csc(NC(=O)NC2(C(F)(F)F)Oc3ccc(Cl)cc3O2)n1 (configuration not stated)	12%[38.3 µM]	?	?	-18%	-2	-25%
Cc1ccc(C(=O)Nc2nnc(-c3ccc(C(C)(C)C)cc3)s2)cc1	3.5µM*	-13	-7%	?	?	-1%
Cn1c(CCNC(=O)OC(C)(C)C)n[nH]c1=S	-4%[38.3 µM]	-11	1%	-7%	6	-2%
CCOC(=O)C1=C(c2ccccc2)NC(=S)NC1c1cc([N+](=O)[O-])ccc1OC (configuration not stated)	11%[38.3 µM]	-8	25µM*	-7%	1	-20%
CC(NC(=O)C(NC(=O)C1CCCN1C(=O)OC(C)(C)C)C(C)C)C(N)=O (configuration not stated)	-3%	-94*	/	-9%	-6	3%
Cc1ccc(N(CC(=O)NCc2ccncc2)S(C)(=O)=O)cc1Cl	/	-84*	2%	/	6	-4%
CCc1ccc(C(=O)Nc2ccc(S(=O)(=O)Nc3nc(C)cc(C)n3)cc2)o1	18%[38.3 µM]	-107*	-7%	-15%	7	6%
CCCC(=O)Nc1ncnc2c1ncn2[C@@H]1O[C@H]2COP(=O)(O)O[C@@H]2[C@@H]1OC(=O)CCC	-5%	/	-1%[25.6 µM]	-2%	3[20.6 µM]	2%[25.6 µM]
COc1ccc(NC(=S)NCc2ccco2)cc1	-1%[38.3 µM]	-19	0%	-28%	-1	-5%
O=C(c1cccnc1)N1CCN(C(=O)c2ccco2)CC1	3%	-100*	/	-19%	0	-4%
SMILES	IMPase Li inh	PNC assembly inh	15-hLO-2 inh	HPGD inh	IMPase inh	12-hLO inh
Cc1ccccc1NC(=O)c1c(NC(=O)c2ccco2)sc2c1CCC(C(C)(C)C)C2 (configuration not stated)	/	/	/	/	-5	/
O=C(CSc1ncnc2nc[nH]c12)Nc1ccccc1C(F)(F)F	5%[38.3 µM]	?	-23%	8.9µM*	5	-6%
O=C(CSc1nc2ccccc2c(=O)[nH]1)Nc1ccc(S(=O)(=O)N2CCCC2)cc1	9%[38.3 µM]	-1	-13%	14µM*	1	-8%
CCOC(=O)c1ccc(N2C(=O)C=CC2=O)cc1	56%[38.3 µM]	?	?	1.4µM*	7	-8%
COC(=O)C1=C(C)OC(N)=C(C#N)C1c1cc2cccc(C)c2nc1Cl (configuration not stated)	10%	/	/	/	/	/
C/C(C/C(C)=C1/SC(=S)NC1=O)=C1\SC(=S)NC1=O	-8%	/	/	/	/	/
Cc1ccc(-c2noc(CCC(=O)N(C)c3ccccc3C)n2)cc1	6%[38.3 µM]	13	2%	14µM*	?	-6%
C/C(=C\C(=O)C(F)(F)F)Nc1cc(C)cc(C)c1	-4%	-85*	5%	-17%	5	9%
COc1ccccc1NS(=O)(=O)c1cc(C(=O)NCCC(C)C)ccc1F	3%	/	/	/	/	/
CCOC(=O)c1cc(OC(=O)c2ccc(Cl)cc2)n(-c2ccccc2)n1	/	/	/	/	-2	/
O=S(=O)(c1ccc2c(c1)oc1ccccc12)N1CCOCC1	6%[38.3 µM]	-81*	4%	-8%	-9	2%
CN(C)c1ccc(-c2nnn(CC(=O)Nc3ccccc3N3CCOCC3)n2)cc1	7%[38.3 µM]	3	9%	?	2	-1%
COc1cc(OC)c(-c2nn3c(C4CCCCC4)nnc3s2)cc1OC	6%[38.3 µM]	3	-5%	?	-4	-1%
Cc1nc2c(=O)[nH]c(=S)n(C)c2nc1C	-1%	-114*	/	10µM*	/	-7%
O=C1C(Cl)=C(Nc2ccccc2O)C(=O)N1CCc1ccccc1	18%	?	/	11µM*	/	-23%
COc1cccc(NC(=O)c2ccccc2-c2nc(-c3cccc(C)c3)no2)c1	7%[38.3 µM]	-139*	-2%	-11%	0	-6%
COc1ccc(O)c(C2=Nc3ccccc3N=C(c3ccco3)C2)c1	4%[38.3 µM]	2	-4%	-4%	2	-1%
CC(Oc1ccc(F)cc1)C(=O)/C=C\N(C)C (configuration not stated)	-8%	-88*	0%	-26%	4	-2%
S=c1cnc2ccccc2[nH]1	8%	/	/	/	/	/
Cn1cccc1CC(=O)NNC(=S)Nc1ccc(F)cc1	2%	5	/	-24%	/	-3%
Cc1ccc(OCC(=O)Nc2ccccc2Sc2ccccc2)c([N+](=O)[O-])n1	10%	-107*	/	-1%	/	-1%
COc1ccc2c(CC(=O)Nc3cccc(S(=O)(=O)N4CCOCC4)c3)coc2c1	2%	15	/	-8%	0	-8%
O=C(Nc1ccc(Cl)cc1)[C@@H]1[C@@H]2C(=O)N(c3ccc(Cl)cc3Cl)C(=O)[C@@H]2[C@H]2C=CC=NN21	0%[38.3 µM]	-6	-18%	28µM*	6	?
